Screening results as filed in PubChem.
G9a inh – G9a (human) methyltransferase inhibition; 350,000 compounds, 8.8% hits; Potency, µM (titrated, usually from 102 µM), for inactives: at the top dose activity, negative = inhibition, actives largely listed as inhibitors; G9a H3K9 monomethylation, AlphaScreen, 2 h; note: % is set by controls: 0 for no effect and ±100 for the full control effect; nearly all actives have a fitted effect of over 75% in size
Target sequence (Q96KQ7 913-1193 limits assumed): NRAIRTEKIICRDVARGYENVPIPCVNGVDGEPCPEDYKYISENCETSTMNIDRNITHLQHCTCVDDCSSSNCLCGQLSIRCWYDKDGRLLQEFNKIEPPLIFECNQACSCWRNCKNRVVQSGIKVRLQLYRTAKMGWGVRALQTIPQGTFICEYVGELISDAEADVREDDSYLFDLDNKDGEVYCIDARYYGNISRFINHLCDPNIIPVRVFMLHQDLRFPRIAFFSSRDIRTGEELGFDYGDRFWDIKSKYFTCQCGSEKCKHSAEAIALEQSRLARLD
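Compounds were preincubated with 20 nM G9a for 15 min, after which biotinylated H3K9 peptide (500 nM) and SAM (20 uM) started a 2 h room-temperature reaction. Monomethylated product was quantified by antibody-based AlphaScreen chemiluminescence.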
Sfp inh – blocks B. subtilis Sfp PPTase activity | 310,000 compounds, 3.5% hits | Biochemical Sfp PPTase activity, qHTS | Potency, µM, for inactives: largest response in the series, negative = inhibition, actives largely listed as inhibitors;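 note: the enzyme is Sfp with the accession as filed and its product quenches rhodamine fluorescence; 0% = enzyme reaction without inhibitor and -100% = no enzyme wells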
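After 15 min at room temperature with compound, 15 nM Sfp received 5 uM rhodamine-CoA plus 12.5 uM BHQ-2-ybbR (50 mM Hepes pH 7.6, 10 mM MgCl2). Rate came from the fluorescence difference over 30 min, ex 525/em 598 nm.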
BAZ2B inh – inhibitors of human BAZ2B bromodomain. AlphaScreen BAZ2B-H3K14Ac peptide displacement. Potency, µM (titrated, usually from 114 µM), for the others: at the highest dose activity change, negative = inhibition, most hits filed as inhibitors. 360,000 compounds, 4.4% hits; note: % is set by controls: 0 for no effect and ±100 for the full control effect; nearly all actives have a fitted effect of over 60% in size
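Complex of BAZ2B and biotin-H3K14Ac (50 nM apiece) forms over 30 min at RT, then faces library compounds up to 110 uM for another 30 min; AlphaScreen beads added, 20 min dark incubation, luminescence read.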
JMJD2A Tudor – blocks the human JMJD2A Tudor domain; AlphaScreen JMJD2A-Tudor / H3K4me3 peptide binding; Potency, µM (doses to about 114 µM), for inactives: top-dose activity change, negative = inhibition, usual class: inhibitors; 390,000 compounds, 4.4% hits; AID 504339; note: % is set by controls: 0 for no effect and ±100 for the full control effect; nearly all actives have a fitted effect of over 50% in size
HP1b chromo inh – inhibitors of HP1-beta chromodomain binding to methylated histone tails. P83916. AlphaScreen HP1-beta / biotin-H3K9me3 peptide binding. Potency, µM (top dose mostly 114 µM), inactives show at the top dose activity change, negative = inhibition, hits mostly inhibitors. 390,000 compounds, 0.56% hits; note: nearly all actives have a fitted effect of over 70% in size
Target sequence (P83916 whole entry, looked up): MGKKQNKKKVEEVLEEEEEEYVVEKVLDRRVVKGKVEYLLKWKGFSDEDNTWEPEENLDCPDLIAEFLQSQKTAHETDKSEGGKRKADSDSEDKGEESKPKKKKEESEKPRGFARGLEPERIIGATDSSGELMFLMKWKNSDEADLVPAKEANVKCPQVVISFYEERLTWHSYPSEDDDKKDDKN
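HP1-beta protein (50 nM final) preincubated 30 min at room temperature with biotinylated H3(1-18)K9me3 peptide (50 nM) in PBS pH 7.4, 0.01% Tween-20, then compound added for 30 min. AlphaScreen streptavidin donor/nickel chelate acceptor beads (10 ug/mL final), 30 min dark, luminescence read.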
TDP1 inh – TDP1 (human) enzyme inhibition; Potency, µM (highest dose often 130 µM), for the others: at the top dose activity change, negative = inhibition, actives largely listed as inhibitors; 350,000 compounds, 0.28% hits; AID 485290; recombinant TDP1, AlphaScreen DNA substrate cleavage; note: % is set by controls: 0 for no effect and ±100 for the full control effect; nearly all actives have a fitted effect of over 40% in size
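Recombinant E. coli-expressed Tdp1 (1 nM) preincubated with compound 15 min at RT, then 5'-biotin/3'-phosphotyrosine-FITC DNA substrate (15 nM) added for 5 min. AlphaScreen beads (10 ug/ml) added, 10 min RT; tyrosine-FITC cleavage read as signal loss.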
An asterisk follows results filed as active; ? = inconclusive; · = no result shown; ! = repeats disagree; [ ] = another dose, or the depositor's remark. Rows were chosen to be rich in hits. Some 12% of all compounds tested hit in one or more screens of this group. Calls come from the whole dose curve; as a rule, active = well fitted curve in the direction sought with a large enough effect; inconclusive = small, poorly fitted or top-dose-only effect, or another doubt; inactive = no such curve, though single readings can be large; an effect the other way counts as inactive or inconclusive. Potency is the fitted concentration of half-maximal effect.

SMILES	G9a inh	Sfp inh	BAZ2B inh	JMJD2A Tudor	HP1b chromo inh	TDP1 inh
O=C(COC(=O)C1CC2CCCC(C1)C2=O)NNC(=O)c1ccc([N+](=O)[O-])cc1 (stereo not drawn)	11%[0.501 µM]	·	9%	-12%	35%	1%
Nc1nnc(SCC(=O)N2CCN(Cc3ccccc3)CC2)s1	45µM*	-2%	3%	-5%	20%	2%
COc1ccc(CCNC(=O)C(=O)NCc2cccs2)cc1OC	12%	0%	22%	2%	36%	0%
COc1ccccc1C(=O)NNc1ncc(C)s1	40µM*	40µM*	-31%	-19%	33%	7%
Oc1c(Cl)cc(Cl)cc1Sc1cc(Cl)cc(Cl)c1O	?	8%	50µM*	·	·	3%
O=C(N/N=C/c1ccc([N+](=O)[O-])cc1)c1cnccn1	·	8%	-13%	?	20%	2%
Cc1cc(C(=O)N/N=C/c2c(CO)cnc(C)c2O)c2ccccc2n1	71%	12%	25µM*	50µM*	38%	6%
CC(=O)NNC(=S)Nc1cccc(F)c1	13µM*	5%	0%	-4%	19%	-1%
COc1ccc(-c2nc(C#N)c(N3CCN(C(=O)c4ccco4)CC3)o2)cc1OC	-4%	8%	0%	-2%	4%[57 µM]	4%
Nc1[nH]c2cc([N+](=O)[O-])ccc2c1-c1ccccn1	45µM*	6%	28µM*	?	?	7%
CCOc1ccc2nc(N(CCN(C)C)C(=O)c3ccc4c(c3)CCCC4)sc2c1	40µM*	50µM*	?	35µM*	-15%	13%
Cn1c(N)c(C(=O)COC(=O)c2cc(-c3ccco3)nc3ccccc23)c(=O)n(C)c1=O	7.9µM*	13µM*	-26%	56µM*	?	-5%
CCOCCn1ccc2c(OCC(=O)Nc3ccccc3OC)cccc2c1=O	-8%	·	9%	-17%	1%	4%
O=C(O)/C=C/c1ccc(O)cc1	·	·	·	-14%	38%	·
O=C(Nc1cc(S(=O)(=O)N2CCOCC2)ccc1N1CCOCC1)c1cccs1	14%[2.33 µM]	·	0%	89µM*	-21%	0%[56.1 µM]
COc1ccc(CCNC(=O)c2cc(Sc3cccc(Cl)c3)nc3ccccc23)cc1OC	0%[59 µM]	·	1%	-28%	31%	3%
N=c1n(CC(=O)c2ccc(Br)s2)c2ccccc2n1Cc1ccccc1	?	14µM*	-37%	-16%	32%	-5%
Cc1nc(NC(=S)NC(=O)c2cncc(Br)c2)ccc1Br	·	?	-28%	18µM*	6%	3%
COc1ccc2[nH]c(C)c(C(=O)CN3CCOCC3)c2c1	?	?	?	-5%	19%	5%
Clc1ccc(-c2ccc(CNCc3ccccn3)o2)cc1	?	-5%	20µM*	79µM*	-1%	·
Cc1cccc(-c2nc(C#N)c(N3CCC(C)CC3)o2)c1	-2%	11%	11%	1%	53%	·
CCOC(=O)Cc1csc(N/N=C\c2cccc(Br)c2)n1	-27%[0.0925 µM]	-26%	-3%	28µM*	8%	7%
Cc1ccc(-n2c(=S)[nH]c3[nH]ncc3c2=O)cc1	35µM*	-25%	?	-30%	42%	2%
COc1ccc(CN(C(=O)/C=C/c2ccco2)C2CCS(=O)(=O)C2)cc1OC (stereo not drawn)	40µM*	50µM*	?	-15%	23%	-2%
CCCn1c(=NC(=O)c2ccco2)c(C(=O)OCC)cc2c(=O)n3ccccc3nc21	2%[12.7 µM]	?	-5%	-15%	27%	0%
